Several values for one entry are separate records, joined by “and”; a condition that tells them apart may be missing. Identical values can stand only once. Results filed as inconclusive are left out. Entries that show only a call come without a potency. Some compounds were tested as several samples or in several runs, with calls that do not always agree. Activity calls are given as the source filed them. Calls come from the whole dose curve; as a rule, active = well fitted inhibition curve with a large enough effect; inconclusive = small, poorly fitted or top-dose-only effect; inactive = flat fitted curve, though single readings scatter.
Note: nearly all actives have a fitted effect of over 60% in size.
Potency is the fitted concentration of half-maximal effect.

One assay has as its system SC27B. In words: qHTS profiling for inhibitors of Plasmodium falciparum proliferation (AID 504749). To be noted: P. falciparum in erythrocytes, SYBR Green DNA, 72 h; series mostly up to 28.7 µM. In short, it runs like this: (§1)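 Quantitative HTS: compounds pinned into medium, infected erythrocytes added (0.3% parasitemia, 2.5% hematocrit), 72 h culture at 37 C under 5% CO2. Saponin/Triton lysis with SYBR Green I, overnight RT, then fluorescence read.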
For orientation: Quantitative high-throughput screening tests each substance at several concentrations.
For the molecule `NC[C@H](O)c1ccc(O)c(O)c1`, the Potency result is “inactive”.
For `Cc1oncc1C(=O)Nc1ccc(C(F)(F)F)cc1`, the Potency result is “inactive”.
Same read-out and setting: under `CCOC(=O)N1CCC(=C2c3ccc(Cl)cc3CCc3cccnc32)CC1` stands 6.31 µM (active).
On the same count and under the same terms, under `N[C@@H]1CONC1=O` stands “inactive”; under `Nc1nc2c(ncn2COCCO)c(=O)[nH]1`, “inactive”.
On the same count and under the same terms, under `Cc1ccc(N(CC2=NCCN2)c2cccc(O)c2)cc1` stands “inactive”; under `N#Cc1ccc(C(c2ccc(C#N)cc2)n2cncn2)cc1`, “inactive”.
With `Oc1ccc(C2CNCCc3c2cc(O)c(O)c3Cl)cc1` (configuration not stated), the Potency result is “inactive”.
In the case of `COc1ccc2nc(S(=O)Cc3ncc(C)c(OC)c3C)[nH]c2c1` (configuration not stated), the Potency entry was “inactive”.
The same measure, in the same setting: under `CC(C)C[C@H](NC(=O)[C@@H](O)[C@H](N)Cc1ccccc1)C(=O)O` stands 7.94 µM (active).

The next assay concerns TAB109. The assay is described as above. To be noted: P. falciparum in erythrocytes, SYBR Green DNA, 72 h; series mostly up to 28.7 µM. In short, it runs like this:
as §1
Regarding `NC[C@H](O)c1ccc(O)c(O)c1`, the Potency entry is “inactive”.
Same read-out and setting: under `Cc1oncc1C(=O)Nc1ccc(C(F)(F)F)cc1` stands “inactive”; under `CCOC(=O)N1CCC(=C2c3ccc(Cl)cc3CCc3cccnc32)CC1`, “inactive”; under `Nc1nc2c(ncn2COCCO)c(=O)[nH]1`, “inactive”.
The same measure, in the same setting: under `Cc1ccc(N(CC2=NCCN2)c2cccc(O)c2)cc1` stands “inactive”; under `N#Cc1ccc(C(c2ccc(C#N)cc2)n2cncn2)cc1`, “inactive”; under `Oc1ccc(C2CNCCc3c2cc(O)c(O)c3Cl)cc1` (configuration not stated), “inactive”.
The same measure, in the same setting: under `COc1ccc2nc(S(=O)Cc3ncc(C)c(OC)c3C)[nH]c2c1` (configuration not stated) stands “inactive”; under `CC(C)C[C@H](NC(=O)[C@@H](O)[C@H](N)Cc1ccccc1)C(=O)O`, 6.31 µM (active).

Another assay relates to TAB113. Described as above. To be noted: P. falciparum in erythrocytes, SYBR Green DNA, 72 h; series mostly up to 28.7 µM. In short, it runs like this:
as §1
For `NC[C@H](O)c1ccc(O)c(O)c1`, the Potency result was “inactive”.
On the same count and under the same terms, under `Cc1oncc1C(=O)Nc1ccc(C(F)(F)F)cc1` stands “inactive”; under `N[C@@H]1CONC1=O`, “inactive”.
For the molecule `Nc1nc2c(ncn2COCCO)c(=O)[nH]1`, the Potency entry is “inactive”.
The same measure, in the same setting: under `Cc1ccc(N(CC2=NCCN2)c2cccc(O)c2)cc1` stands “inactive”.
`N#Cc1ccc(C(c2ccc(C#N)cc2)n2cncn2)cc1`: the Potency entry was “inactive”.
Same read-out and setting: under `Oc1ccc(C2CNCCc3c2cc(O)c(O)c3Cl)cc1` (configuration not stated) stands “inactive”; under `COc1ccc2nc(S(=O)Cc3ncc(C)c(OC)c3C)[nH]c2c1` (configuration not stated), “inactive”.
Consider `CC(C)C[C@H](NC(=O)[C@@H](O)[C@H](N)Cc1ccccc1)C(=O)O`, for which the Potency was 7.08 µM (active).

In a further assay the test system is TAB165. The assay is described as above. The settings on record: P. falciparum in erythrocytes, SYBR Green DNA, 72 h; series mostly up to 28.7 µM. In short, it runs like this:
as §1
With `NC[C@H](O)c1ccc(O)c(O)c1`, the Potency result was “inactive”.
Still for that read-out and setting: under `Cc1oncc1C(=O)Nc1ccc(C(F)(F)F)cc1` stands “inactive”; under `CCOC(=O)N1CCC(=C2c3ccc(Cl)cc3CCc3cccnc32)CC1`, 2.51 µM (active).
The same measure, in the same setting: under `N[C@@H]1CONC1=O` stands “inactive”; under `Nc1nc2c(ncn2COCCO)c(=O)[nH]1`, “inactive”; under `Cc1ccc(N(CC2=NCCN2)c2cccc(O)c2)cc1`, “inactive”.
On the same count and under the same terms, under `N#Cc1ccc(C(c2ccc(C#N)cc2)n2cncn2)cc1` stands “inactive”; under `Oc1ccc(C2CNCCc3c2cc(O)c(O)c3Cl)cc1` (configuration not stated), “inactive”.
In the case of `CC(C)C[C@H](NC(=O)[C@@H](O)[C@H](N)Cc1ccccc1)C(=O)O`, the Potency is 5.01 µM (active).

A further assay has as its system W2. Described as above. To be noted: P. falciparum in erythrocytes, SYBR Green DNA, 72 h; series mostly up to 28.7 µM. In short, it runs like this:
as §1
For the molecule `NC[C@H](O)c1ccc(O)c(O)c1`, the Potency entry is “inactive”.
Take `Cc1oncc1C(=O)Nc1ccc(C(F)(F)F)cc1`: the Potency was 3.22 µM (active).
The same measure, in the same setting: under `CCOC(=O)N1CCC(=C2c3ccc(Cl)cc3CCc3cccnc32)CC1` stands 8.49 µM (active); under `CCOC(=O)C1=C[C@@]2(CC)CCCN3CCc4c(n1c1ccccc41)[C@H]32`, 4.78 µM (active).
With `N[C@@H]1CONC1=O`, the Potency result was “inactive”.
On the same count and under the same terms, under `Nc1nc2c(ncn2COCCO)c(=O)[nH]1` stands “inactive”; under `Cc1ccc(N(CC2=NCCN2)c2cccc(O)c2)cc1`, “inactive”.
On to `N#Cc1ccc(C(c2ccc(C#N)cc2)n2cncn2)cc1`, for which the Potency entry is “inactive”.
On the same count and under the same terms, under `CC(C)C[C@H](NC(=O)[C@@H](O)[C@H](N)Cc1ccccc1)C(=O)O` stands 1.69 µM (active).

The test system of another assay is HEK293. Description: Cytotoxic Profiling of Annotated Libraries Using Quantitative High-Throughput Screening (AID 1296008). To be noted: Five cell lines viability, CellTiter-Glo ATP luminescence, 48-72 h; max response: hits give low values. In short, it runs like this:
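Compounds were pin-transferred onto cells and incubated 48 or 72 hr at 37 degree Celsius, 95% humidity. CellTiter-Glo was added, plates sat 10 min at room temperature, then ATP-coupled luminescence was imaged as the viability read-out.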
Background: Cellular ATP, detected with luciferase, serves as a proxy for viable cell number.
`CCn1c(-c2nonc2N)nc2c(C#CC(C)(C)O)ncc(OC[C@H]3CCCNC3)c21`: the Potency is 0.0469 µM (active).
Still for that read-out and setting: under `CCOC(=O)N1CCC(=C2c3ccc(Cl)cc3CCc3cccnc32)CC1` stands 18.7 µM (active) and 18.8 µM (active); under `NC(=O)C1CCCc2c1[nH]c1ccc(Cl)cc21` (configuration not stated), 5.9 µM (active); under `OC[C@H](Cc1ccccc1)Nc1nc(Oc2ccc3c(c2)CCC3)nc2c1ncn2Cc1ccc(-c2ccccc2)cc1`, 8.33 µM (active).
For the molecule `CCCS(=O)(=O)Nc1ccc(F)c(C(=O)c2c[nH]c3ncc(-c4ccc(Cl)cc4)cc23)c1F`, the max response was -5.51% (inactive).
Take `O=c1ncn2nc(Sc3ccc(F)cc3F)ccc2c1-c1c(Cl)cccc1Cl`: the Potency was 13.2 µM (active).
Consider `Cc1cccc(-c2[nH]c(C(C)(C)C)nc2-c2ccc3nccnc3c2)n1`, for which the Potency was 3.72 µM (active).
On the same count and under the same terms, under `Cc1cc(-c2ccc(CC(=O)Nc3ccc(-c4cccnc4)cc3)cc2)ccn1` stands 9.35 µM (active).
With `Cn1cnc2c(F)c(Nc3ccc(Br)cc3Cl)c(C(=O)NOCCO)cc21`, the Potency was 1.32 µM (active) and the max response was -14.9% (inactive).
In the case of `Cc1cc(Nc2nc(N[C@@H](C)c3ncc(F)cn3)ncc2Cl)n[nH]1`, the Potency is 7.31 µM (active).
In the case of `CNC(=O)c1ccc(N2C(=S)N(c3ccc(C#N)c(C(F)(F)F)c3)C(=O)C2(C)C)cc1F`, the max response was -4.81% (inactive).
Turning to `Cc1cc2c(C(C)C)c(O)c(O)c(C=O)c2c(O)c1-c1c(C)cc2c(C(C)C)c(O)c(O)c(C=O)c2c1O`, the Potency is 23.5 µM (active).
The same measure, in the same setting: under `CS(=O)(=O)c1cccc(CNc2nc(Nc3ccc4c(c3)CCC(=O)N4)ncc2C(F)(F)F)c1` stands 18.4 µM (active); under `CCc1cncnc1N1CCN(Cc2nc3ccc(C(F)(F)F)cc3[nH]2)CC1`, 14.8 µM (active) and 13 µM (active).
Same read-out and setting: under `CC(=O)NC(C)c1ccc(Oc2ccc(OC(C)C)cc2)cc1` (configuration not stated) stands 14.8 µM (active).

These data come from PubChem BioAssay (NCATS).
